Data from PubChem BioAssay (NCATS).
Results filed as inconclusive are left out. The source made the active and inactive calls. Unless noted, the call rests on the fitted dose curve; in most records, active means well fitted curve in the direction sought with a large enough effect; inconclusive means small, poorly fitted or top-dose-only effect, or another doubt; inactive means no such curve, though single readings can be large; an effect the other way counts as inactive or inconclusive.

Key:
[1] = qHTS assay for measurement of the activity of small molecule inhibitors on Zika virus induced Caspase-3 activity in human iPSC derived neural progenitor cells (hNPCs) (AID 1224857); further: % of control where 0% means no effect; nearly all actives have a fitted effect of over 65% in size
Outline: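 hNPCs seeded 350 cells/well, cultured 16–20 h; compounds added 1 h before ZIKV (2 FFU/cell), 37 C 6 h. Caspase-Glo 3/7 luminescence after 30 min RT; % inhibition from induction scaled to uninfected (0%) and infected (100%) wells.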

[2] = qHTS assay for measurement of the activity of small molecule inhibitors on Zika virus induced Caspase-3 activity in human astrocytoma cells (AID 1224859);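 further: plate controls were ZIKV-infected untreated cells for no effect and uninfected cells for full effect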
Outline: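 Luminescence read-out (Caspase-Glo 3/7, 30 min RT) of caspase activity in SNB-19 cells infected 6 h with ZIKV, 2 FFU/cell, after 1 h compound pretreatment; % inhibition from induction normalised to uninfected (0%) and infected (100%) wells.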

[3] = NS1 protein of Zika virus - qHTS assay to identify small molecule inhibitors in human HEK 293 cells (AID 1347053);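 further: plate controls were infected untreated cells for no effect and uninfected cells for full effect; nearly all actives have a fitted effect of over 55% in size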
Outline: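 Read-out is a two-antibody TR-FRET for ZIKV NS1, normalized between uninfected cells and infected cells. Compound added 1 h before MR766 infection at MOI 0.5; human HEK 293 cells incubated 24 h, 37 C.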

[4] = qHTS of pediatric cancer cell lines to identify multiple opportunities for drug repurposing: Primary screen for TC32 cells (AID 1347089); further: on the % scale 0 is the no-effect control and ±100 the full control effect; nearly all actives have a fitted effect of over 60% in size
Outline: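 qHTS, TC32, 48 h drug treatment, CellTiter-Glo luminescence as a proxy for metabolically active cells; primary top concentration 46 µM (MIPE 11-pt, NPC 8-pt); confirmatory 11-pt.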

[5] = qHTS of pediatric cancer cell lines to identify multiple opportunities for drug repurposing: Primary screen for DAOY cells (AID 1347090);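 further: plate controls were DMSO for no effect and bortezomib for full effect; nearly all actives have a fitted effect of over 55% in size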
Outline: (§1)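 Viability measured as metabolically active cells via CellTiter-Glo luminescence following 48 hours of compound exposure, 11-point dilutions in confirmatory testing. 500-1,000 cells/well plated 5 hours before dosing; controls were DMSO and 2.3 µM bortezomib.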

[6] = qHTS of pediatric cancer cell lines to identify multiple opportunities for drug repurposing: Primary screen for SJ-GBM2 cells (AID 1347091);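 further: plate controls were DMSO neutral control for no effect and bortezomib for full effect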
Outline: as §1

[7] = qHTS of pediatric cancer cell lines to identify multiple opportunities for drug repurposing: Primary screen for A673 cells (AID 1347092); further: on the % scale 0 is the no-effect control and ±100 the full control effect; nearly all actives have a fitted effect of over 45% in size
Outline: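 Luminescence from CellTiter-Glo, taken after 15 min at room temperature, served as the proxy for metabolically active cells following 48 h treatment. Both potency and efficacy were taken from curves fitted to the titration data.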

[8] = qHTS of pediatric cancer cell lines to identify multiple opportunities for drug repurposing: Primary screen for BT-37 cells (AID 1347094);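 further: plate controls were DMSO for no effect and bortezomib for full effect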
Outline: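 Cells plated at 500-1,000/well in growth medium, compounds added after 5 h. MIPE tested at 11 points (from 0.78 nM), NPC at 8 points (from 0.59 nM). CellTiter-Glo luminescence after 48 h; concentration-response curves from primary screen.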

[9] = qHTS profiling of the MIPE4 collection as inhibitors of Plasmodium falciparum (3D7) proliferation (AID 743344; call rule not given here;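 further: scaled between DMSO vehicle wells and 0.29 µM artemisinin as full inhibition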); conditions: P. falciparum 3D7 in erythrocytes, SYBR Green DNA fluorescence, 72 h; at 28.5 µM (top of the series) unless noted
Outline: (§2)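 Parasite DNA was quantified by SYBR Green I fluorescence (ex 485, em 535 nm) after overnight lysis in saponin/Triton buffer at room temperature. Cultures at 0.3% parasitemia and 2.5% hematocrit were first exposed to compound for 72 h at 37 C; signals were normalised to artemisinin (0.29 uM) and vehicle wells.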

[10] = qHTS profiling of the MIPE4 collection as inhibitors of Plasmodium falciparum (DD2) proliferation (AID 743345; call rule not given here); conditions: P. falciparum Dd2 in erythrocytes, SYBR Green DNA, 72 h; at 28.5 µM (top of the series) unless noted
Outline: as §2

[11] = qHTS profiling of the MIPE4 collection as inhibitors of Plasmodium falciparum (DD2) proliferation (Rep 2) (AID 743346; call rule not given here); conditions: P. falciparum Dd2 in erythrocytes, SYBR Green DNA, 72 h; at 28.5 µM (top of the series) unless noted
Outline: as §2

[12] = qHTS profiling of the MIPE4 collection as inhibitors of Plasmodium falciparum (HB3) proliferation (AID 743347; call rule not given here;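 further: plate controls were DMSO vehicle wells for no effect and artemisinin wells for full effect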); conditions: P. falciparum HB3 in erythrocytes, SYBR Green DNA, 72 h; at 28.5 µM (top of the series) unless noted
Outline: as §2

[13] = qHTS of pediatric cancer cell lines to identify multiple opportunities for drug repurposing: Primary screen for SK-N-MC cells (AID 1347093);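 further: plate controls were DMSO neutral control for no effect and bortezomib for full effect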
Outline: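 Metabolically active cells were quantified by ATP-dependent luminescence (CellTiter-Glo, 15 min at room temperature) following 48 h treatment. Cells had been plated at 500-1,000 per well and settled for 5 h beforehand.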

CNC[C@H](O)[C@@H](O)[C@H](O)[C@H](O)CO
inactive: Potency [1] | outcome [2] | Potency [3] | Potency [4] | Potency [5] | Potency [6] | Potency [7] | Potency [8]

O=C1Nc2ccccc2C1(c1ccc(O)cc1)c1ccc(O)cc1
inactive: Potency [1] | outcome [2] | Potency [3] | Potency [4] | Potency [5] | Potency [6] | Potency [7] | Potency [8]

NCC[C@H](O)C(=O)N[C@@H]1C[C@H](N)[C@@H](O[C@H]2O[C@H](CN)[C@@H](O)[C@H](O)[C@@H]2O)[C@H](O)[C@@H]1O[C@H]1O[C@H](CO)[C@@H](O)[C@H](N)[C@@H]1O
inactive: activity change, negative = inhibition [1] -1.8% [at 0.568 µM] | activity change, negative = inhibition [2] 13.4% [at 0.568 µM] | activity change, negative = inhibition [3] -0.409% [at 0.593 µM] | activity change, negative = cytotoxic [4] 10.2% [at 0.594 µM] | activity change, negative = cytotoxic [5] 11.4% [at 0.597 µM] | activity change, negative = cytotoxic [6] 26.2% [at 0.597 µM] | activity change, negative = cytotoxic [7] -3.3% [at 0.597 µM] | activity change, negative = cytotoxic [13] -10.7% [at 0.597 µM] | activity change, negative = cytotoxic [8] 11.5% [at 0.745 µM]
163% [at 0.217 µM]: parasite growth, % of control (lower = inhibition) [11]
98% [at 0.217 µM]: parasite growth, % of DMSO control [9]
89.8% [at 0.217 µM]: parasite growth remaining, % of DMSO control (lower = more inhibition) [10]
94.3% [at 0.217 µM]: growth, % of control [12]

CCOc1c(N2CCOCC2)cnn(C)c1=O
inactive: Potency [1] | outcome [2] | Potency [3] | Potency [4] | Potency [5] | Potency [6] | Potency [7] | Potency [13] | Potency [8]

CCOC(=O)C(O)c1ccccc1 (centres undefined)
inactive: Potency [1] | outcome [2] | Potency [3] | Potency [4] | Potency [5] | Potency [6] | Potency [7] | Potency [13] | Potency [8]

CC(=O)N(c1onc(C)c1C)S(=O)(=O)c1ccc(N)cc1
inactive: Potency [1] | outcome [2] | Potency [3] | Potency [4] | Potency [5] | Potency [6] | Potency [13] | Potency [8]

CC(=O)[C@@]1(O)CC[C@H]2[C@@H]3C[C@H](C)C4=CC(=O)CC[C@]4(C)[C@H]3CC[C@@]21C
inactive: Potency [1] | outcome [2] | Potency [3] | Potency [4] | Potency [5] | Potency [6] | Potency [7] | Potency [8]

CN(C)CCOC(c1ccccc1)c1ccc(Br)cc1 (centres undefined)
inactive: Potency [1] | outcome [2] | Potency [3] | Potency [4] | Potency [5] | Potency [6] | Potency [8]

CCN(CC)C(=O)C1CN2CCc3cc(OC)c(OC)cc3C2CC1OC(C)=O (centres undefined)
inactive: Potency [1] | outcome [2] | Potency [3] | Potency [4] | Potency [5] | Potency [6] | Potency [7] | Potency [8]

COc1cc(S(N)(=O)=O)cc(C(=O)O)c1OC
inactive: Potency [1] | outcome [2] | Potency [3] | Potency [4] | Potency [5] | Potency [6] | Potency [7] | Potency [8]

COc1ccc(OC(=O)N(CC(=O)O)Cc2ccc(OCCc3nc(-c4ccccc4)oc3C)cc2)cc1
inactive: Potency [1] | outcome [2] | Potency [3] | Potency [4] | Potency [5] | Potency [6] | Potency [7] | Potency [8]
